# Shown are actives, neighbours in structure and some others; about 2% of the full set was active somewhere.
# B2AR ag: activates human beta-2 adrenergic receptor causing internalization | Am2.2-beta2AR cells, FAP receptor internalization, flow cytometry | response, % (concentration not given with the values) | AID 504454 | P07550 | 340,000 tested, 0.43% active;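 active = response above a set limit, near 3 SD of response in nonfluorescent compounds, cut at about 42% in these data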
# ABHD5 PLIN5 PPI: inhibitors of human ABHD5-perilipin-5 interaction. Q00G26+Q8WTS1. Split G. princeps luciferase complementation, luminescence, 4 h. inhibition, % at 4 µM. 360,000 tested, 0.78% active;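 active = inhibition above the mean inhibition across every tested compound plus 3 SD, cut at about 22% in these data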;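 note: 0% = DMSO only wells and the 100% control is not disclosed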
# Granule exo inh: lytic granule exocytosis inhibition; TALL-104 LAMP-1 surface exposure, flow cytometry; cells stimulated with thapsigargin and PMA; inhibition, % at 10 µM; 360,000 tested, 0.66% active; AID 651702;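 active = inhibition above about 55%, limit read from the data; inconclusive = no clear call, values can overlap the other calls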
# TLR4 MyD88 comp: TLR4-MyD88 interaction inhibition in cells; 200,000 tested, 0.18% active; HeLa CL3-4 TLR4/MyD88 BLA complementation, FRET ratio; inhibition, % at 8.4 µM; O00206+Q99836; in the data active = inhibition above about 25%;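 note: 0% = vehicle and 100% = reference inhibitor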
# NOD2 RIPK2 PPI: inhibitors of human NOD2-RIPK2 interaction. CHO BLA complementation NOD2-RIPK2, CCF4 ratio. inhibition, % at 4.98 µM. 360,000 tested, 0.38% active. AID 624267; in the data active = inhibition above about 21%;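 note: 0% = vehicle only and 100% = reference blocker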
# TLR9-MyD88 block: inhibitors of human TLR9-MyD88 binding. Q9NR96+Q99836. CHO BLA complementation TLR9-MyD88, CCF4 FRET ratio. inhibition, % at 4.98 µM. 340,000 tested, 0.21% active. AID 504734;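 active = inhibition above the mean over all tested compounds plus 3 SD, cut at about 21% in these data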;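 note: 0% = DMSO only wells and 100% = clavulanate BLA inhibitor control wells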
# * hit, by the source's call; ? = inconclusive; . = no result given.
SMILES,B2AR ag,ABHD5 PLIN5 PPI,Granule exo inh,TLR4 MyD88 comp,NOD2 RIPK2 PPI,TLR9-MyD88 block
CCC(C(=O)NCc1ccccc1)n1c(C2CCN(C(C)=O)CC2)nc2ccccc21 (configuration not stated),.,-2,12,.,-5,.
COCCN(Cc1ccccc1)C(=O)c1ccc(C(=O)c2ccccc2)cc1,-3,12,6,.,0,-9
CCN(CC)c1cc(C)c2cc(NC(=O)c3ccccc3OC)ccc2n1,-2,0,31,-3,5,-4
CCOC(=O)c1c(NC(=O)c2cccs2)sc2c1CC(C)(C)OC2,4,-2,67*,2,-5,3
N#Cc1ccc(CSc2nnc(-c3c[nH]c4ccccc34)n2-c2ccccc2)cc1,2,16,96*,-3,-2,0
CCN1CCN(CC(=O)N2N=C(c3cccs3)CC2c2ccc(OC)c(OC)c2)C(=O)C1=O (configuration not stated),-3,2,4,-14,-19,-8
COCC(=O)N/N=C(\C)CC(=O)Nc1ccccc1C(N)=O,-5,3,4,5,23*,6
O=C(c1ccccc1)c1ccc2nc(-c3ccco3)c(-c3ccco3)nc2c1,9,29*,14,-4,-3,4
CCCCNc1c(-c2ccc(OC)c(SC3CCCCC3)c2)nc2cc(C)ccn12,14,-2,-4,.,8,3
O=C(NNc1c2ccccc2nc2ccccc12)C12CC3CC(CC(C3)C1)C2,45*,-2,-1,.,6,3
COc1ccc2ccc(O)c(CN(C)CC(=O)Nc3ccccc3C(F)(F)F)c2c1,9,22*,6,.,9,7
Cc1ccc(S(=O)(=O)N2[C@@H](c3ccc(Br)cc3)C(C(=O)O)=CC[C@H]2c2cccs2)cc1,10,-2,7,.,-8,-1
COc1cc2c(cc1NC(=O)CN1C(=O)NC3(CCc4ccccc43)C1=O)oc1ccccc12 (configuration not stated),14,35*,5,7,-1,11
O=[N+]([O-])c1ccc(N2CCN(C(=S)NCc3ccc(Cl)cc3)CC2)cc1,2,-2,68*,-4,-5,3
O=C(N/N=C/c1ccc(-c2ccc([N+](=O)[O-])cc2)o1)[C@H]1C[C@@H]1c1ccccc1,17,0,62*,.,3,11
CC(=O)Nc1cccc(-c2ccnc3c2CC(C)(C(=O)Nc2ccc(Cl)c(C(F)(F)F)c2)O3)c1 (configuration not stated),.,-1,16,.,1,.
C#CCOCCOCCOCCNc1nc(N2CCN(C(=O)CCCCCCCCCCNC(=O)[C@H](CO)n3cc(CCCSC)nn3)CC2)nc(N2CCN(C(=O)CCCCCCCCCCNC(=O)[C@H](CCCN=C(N)N)n3cc(C[C@@H](C)CC)nn3)CC2)n1,89*,70*,-3,.,21*,7
CCOc1ccc2c(ccc(/C=C/c3cc(C)c4cccnc4c3O)[n+]2C)c1,106*,26*,-2,.,-16,-27
N#Cc1ccc(S(=O)(=O)N2CCCCC2c2cc(C(=O)NCc3cccnc3)no2)cc1 (configuration not stated),.,4,-10,.,9,.
COc1ccc(C(C[N+](=O)[O-])c2c(C)cc3ccccn23)cc1 (configuration not stated),1,15,2,-8,-9,6
COc1ccc(CC(=O)Nc2cccc(-c3nnc(-c4ccccc4)o3)c2)cc1OC,34,3,69*,0,4,-8
Cc1[nH]nc2c1C(c1ccc(F)cc1)C(C#N)=C(N)O2 (configuration not stated),3,-6,2,2,8,-2
Cc1c(NC(=O)CSc2nnc(-c3ccccc3F)o2)c(=O)n(-c2ccccc2)n1C,.,4,0,.,3,8
CCOC(=O)c1cc2c(=O)n3cccc(C)c3nc2n(CC(C)C)c1=NC(=O)c1ccco1,5,-24,13,.,3,-3
Cn1nc(-c2ccccn2)nc2c(=O)n(C)c(=O)nc1-2,74*,14,31,.,-16,-3
SMILES,B2AR ag,ABHD5 PLIN5 PPI,Granule exo inh,TLR4 MyD88 comp,NOD2 RIPK2 PPI,TLR9-MyD88 block
C#CCNC(=O)C[C@@H]1C[C@@]2(C(=O)OCC)CCC=C2N(Cc2ccc(Cl)cc2Cl)C1=O,.,-6,1,.,-9,.
CCCCN1C(=O)Cc2c1nc(N)c1c(N)nc(N(CCC)CCC)c(C#N)c21,3,-13,72*,3,-13,4
C[C@]12CC[C@@H]3c4ccc(OC(=O)c5ccccc5)cc4CC[C@H]3[C@@H]1CC[C@@H]2O,14,1,60*,3,1,1
C#CCOCCOCCOCCNc1nc(N2CCN(C(=O)[C@H](CCCCN)n3cc([C@@H](N)CO)nn3)CC2)nc(N2CCN(C(=O)[C@H](Cc3ccc(O)cc3)n3cc([C@@H](N)CC(C)C)nn3)CC2)n1,-2,-7,68*,-6,-12,-1
Cc1cc(N/N=C/c2ccc(F)cc2)nc(NCc2ccccc2)n1,1,-8,-1,.,2,.
Cc1ccc(C2=C(O)c3ccccc3C(=O)C2=O)cc1,-1,12,16,.,-4,-4
COc1ccc(C(=O)c2no[n+]([O-])c2C(=O)c2ccc(OC)cc2)cc1,44*,-1,103*,2,10,-3
Cc1cccc(C(=O)NN(C)c2nc(-c3ccccc3)nnc2C(F)(F)F)c1,-8,7,-2,6,-15,4
C=CC#CC[N+]1(CC#Cc2ccccc2)CCOCC1,72*,7,-1,1,-20,-3
COc1cccc(/C=C/C(=O)Nc2cccc(C(C)=O)c2)c1OC,28,0,-4,7,-11,-7
CCCCc1ccc(NC(=S)Nc2ccc(Nc3ccc(OC)cc3)cc2)cc1,56*,-7,12,-1,1,5
CCOc1cccc(-c2nn(-c3ccccc3)cc2/C=C(/C#N)C(=O)NCCCn2ccnc2)c1,1,12,68*,-5,2,3
Cc1c(/C=N/NC(=O)c2ccccc2O)c2ccccn2c1C(=O)c1ccc(F)cc1,27,10,78*,3,-6,7
O=C(C[C@H]1C[C@H]2c3cc(NS(=O)(=O)c4ccc(F)cc4)ccc3O[C@H]2[C@H](CO)O1)NCc1ccncc1,.,-1,1,.,1,6
COC(=O)C1OC(OC2CC[C@]3(C)C(CC[C@@]4(C)[C@@H]3CC=C3[C@@H]5CC(C)(C)CC[C@]5(C(=O)OC5OC(CO)C(O)C(O)C5O)CC[C@]34C)C2(C)C)C(O)C(O)C1O[C@H]1OCC(O)C(O)C1O (some centres not stated),-13,33*,-6,.,-4,-4
Cc1ccccc1-c1nnc(SC(C)C(=O)NC2CCCC2)o1 (configuration not stated),-1,-2,4,.,-12,5
Cn1c(=O)c2c(ncn2CC(=O)OCCCC(=O)c2ccc(Br)cc2)n(C)c1=O,-5,-2,-1,.,-18,-18
COc1nc(OC)nc(Oc2ccc(Cl)cc2[N+](=O)[O-])n1,0,-5,3,-8,12,3

# Source: PubChem BioAssay
